Results as given in PubChem BioAssay (NCI).
The panel holds about 83,000 compounds, 20% with a hit somewhere; the sample as a whole holds those more often.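 Growth was measured after 48 h exposure to one concentration of compound in 96-well plates. Values under 10 count as active.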 A number with no mark means an inactive call. Calls of active or inactive are those of the source.

tested on: A498 renal; assay: NCI-60 one-dose screen, 48 h (100 = growth as untreated, 0 = no growth, -100 = all killed); details: 10 µM unless noted

First: Cn1cc(-c2csc(-c3c[nH]c4ccccc34)n2)c2ccnc(Cl)c21
Second: Cn1cc(-c2nc(-c3c[nH]c4c(Cl)nccc34)cs2)c2cc(F)ccc21
The growth of the first is lower: 53.8% for the first, 83.2% for the second.

First: COc1ccc2nc(-c3ccc(-c4noc(-c5cc(OC)c(OC)c(OC)c5)n4)cc3)[nH]c2c1
Second: COc1ccc(OC)c(CCn2cncc2-c2c[nH]c3ccccc23)c1
The growth of the first is higher: 101% for the first, 61.8% for the second.

First: O=C1NN(C(=O)c2ccccc2)C(c2ccc(Cl)c(Cl)c2)=C/C1=C\c1ccc([N+](=O)[O-])cc1
Second: N#Cc1c(-c2cccc([N+](=O)[O-])c2)nc(SCC(=O)c2ccc(Cl)cc2)[nH]c1=O
The growth of the first is lower: 80.4% for the first, 92.3% for the second.

With Cc1nc2sccn2c1-c1cn2ccsc2n1 the growth was 82.7%.

For COC(=O)c1ccc2c(c1)[n+](=O)c(C(C)=O)c(C(F)(F)F)n2[O-], the growth was 6.79% (active).

Compound C#Cc1cccc(NC(=O)Nc2cccc(NC(=O)CCl)c2)c1 has a growth of 76.5% [8.25 µM].

tested on: CCRF-CEM leukemia; assay: as above; details: 10 µM unless noted

First: CCCCN1C=CCN(CCCC)C1
Second: CC(C)c1ccc(Nc2ccc3c(OCCCN4CCN(C)CC4)cccc3n2)cc1
The growth of the first is higher: 87.2% for the first, 30% for the second.

Going from Cc1nn(-c2ccccc2)c(Cl)c1/C=N\N=c1/sc2ccccc2n1C to O=C(/C=C/c1c(-c2ccc(Cl)cc2)nn(-c2ccccc2)c1C(F)(F)F)c1ccc(Cl)cc1, the growth falls from 92.7% to 85.6%.

Compared with COc1cc(CC(=O)n2ncc3ccc(N)cc32)cc(OC)c1OC, COc1ccc(OC)c(CCn2cncc2-c2c[nH]c3ccccc23)c1 is lower in growth: 101% for the first, 68.1% for the second.

Going from Cn1cc(-c2nc(-c3c[nH]c4c(Cl)nccc34)cs2)c2cc(Br)ccc21 to Cn1cc(-c2nc(-c3c[nH]c4c(Cl)nccc34)cs2)c2cc(F)ccc21, the growth rises from 74.4% to 97.8%.

Going from CCNc1nc2ccc(Nc3ccnc4cc(Cl)ccc34)cc2[nH]1 to C[C@@H](Nc1ncnc2ccc(-c3cnc(N)nc3)cc12)c1ccc(F)cc1, the growth rises from 42.8% to 95.3%.

Going from Cc1ncc(C(=O)Nc2ccc(CN3CCN(C)CC3)c(C(F)(F)F)c2)cc1C#Cc1cnc(N)cc1C#N to Cc1ccc(NS(=O)(=O)c2ccc(-c3cnc(C4CC4)o3)cc2)cc1C(F)(F)F, the growth rises from 13.6% to 56.8%.

Going from C[C@H](c1nc2ccc(N)cc2[nH]1)[C@H]1CC[C@H]2[C@@H]3CCC4=CC(=O)CC[C@]4(C)[C@H]3CC[C@]12C to Cc1c2cc[nH]c(=O)c2c(C)c2c1[nH]c1cc(OCCN3CCN(C)CC3)ccc12, the growth falls from 63.7% to 13.9%.

Going from N#CC1=C(N)Oc2c(ccc3ccccc23)C1c1ccccc1Cl (stereo not drawn) to CCN(c1ccccc1)S(=O)(=O)c1cc([N+](=O)[O-])ccc1Cl, the growth rises from 29.6% to 52%.

Going from Brc1ccc2[nH]cc(-c3cncn3CCc3ccccc3)c2c1 to Cn1cc(-c2csc(-c3c[nH]c4ccccc34)n2)c2ccnc(Cl)c21, the growth falls from 57.9% to 57.4%.

First: O=C1NN(C(=O)c2ccccc2)C(c2ccc(Cl)c(Cl)c2)=C/C1=C\c1ccc([N+](=O)[O-])cc1
Second: Cc1nc2sccn2c1-c1cn2ccsc2n1
The growth of the first is lower: 88.5% for the first, 96.3% for the second.

With COc1cc(/C=C\c2cc(/C=C\c3ccc(O)c(OC)c3)n(C(=O)COc3ccccc3)n2)ccc1O the growth was 6.79% (active).
With COc1cc2cc(Oc3cccc(NC(=O)Nc4cc(C(F)(F)F)cc(C(F)(F)F)c4)c3)c(C)nc2cc1OC the growth was 0.186% (active).
For Cc1cc(Cl)nc(N(CCNc2ccnc3cc(Cl)ccc23)Cc2ccccn2)n1, the growth was 7.95% (active).
COc1ccc(C(=O)c2cc(OC)c(OC)c(OC)c2)cc1O was tested, and the growth was 5.92% (active).
In the case of N#C/C(=C\c1ccc([N+](=O)[O-])s1)c1nc2cc(Br)ccc2s1, the growth is reported as -19.5% (active).
For C=C1C(=O)O[C@H]2[C@H]1CC/C(CNS(=O)(=O)c1cccc3ccccc13)=C\CC[C@@]1(C)O[C@@H]21, the growth was 1.32% (active).
With COc1cc(C(=O)Nc2cc3c(cc2Oc2cc(C)cc(C)c2)C(=O)N(C)[C@@H](CC(=O)N(C)O)C(=O)N3)c(Br)c(OC)c1OC the growth was 2.91% (active).
N#Cc1c(-c2cccc([N+](=O)[O-])c2)nc(SCC(=O)c2ccc(Cl)cc2)[nH]c1=O was tested, and the growth was 2.87% (active).

Work on C#Cc1cccc(NC(=O)Nc2cccc(NC(=O)CCl)c2)c1 yielded a growth of 14.9% [8.25 µM].
